The text below walks through data of the supplement of paper PMC4962491.

In the assay the test system is FaDu. The assay can be described thus: mitochondrial oxygen consumption rate normalised to cell number, Z score vs plate DMSO wells; higher = higher oxygen consumption (negative = OCR reduction). As to conditions: treatment time 24 h, assay medium: 5 mM glucose, 5 mM pyruvate, 4 mM glutamine. On the procedure: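 Secondary screen: FaDu cells were incubated 24 h with the top 130 primary hits at 0.08, 0.4, 2 or 10 uM. Mitochondrial-specific OCR (basal minus antimycin A) was measured on a Seahorse XF96 in medium with 5 mM glucose, 5 mM pyruvate and 4 mM glutamine and normalised to Hoechst cell number. OCR score = (OCR - mean of plate DMSO wells) / SD of plate DMSO wells. Three repeats.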

± gives the standard deviation of the averaged measurements.
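Further: compound exposure in DMEM (4 mM L-glutamine, 5 mM glucose), antimycin A injected at 2 µM after the basal reading and its residual OCR subtracted from basal.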

As for `CCN1C[C@]2(COC)[C@H](O)C[C@H](OC)[C@@]34[C@@H]5C[C@@]6(O)[C@H](OC(=O)c7ccccc7)[C@@H]5[C@@](OC(C)=O)([C@@H]([C@H](OC)[C@H]23)[C@@H]14)[C@@H](O)[C@@H]6OC`, the “mitochondrial oxygen consumption rate normalised” value reads like this: (0.08 µM) -1.27 ± 0.64; (0.4 µM) 0.916 ± 0.68; (2 µM) -0.205 ± 0.67; (10 µM) -1.19 ± 2.6.
In the case of `CC[C@H]1CN2CCc3cc(OC)c(OC)cc3[C@@H]2C[C@@H]1C[C@H]1NCCc2cc(OC)c(OC)cc21`, the “mitochondrial oxygen consumption rate normalised” value is, setting by setting: (0.08 µM) -2.43 ± 0.17; (0.4 µM) -3.08 ± 0.73; (2 µM) -9.68 ± 0.42; (10 µM) -11.8 ± 0.41.
For `O=c1[nH]c2ccccc2n1C1CCN(CCCC(c2ccc(F)cc2)c2ccc(F)cc2)CC1`, in that order: 0.0686 ± 1.5, 0.719 ± 0.8, -0.247 ± 1 and -2.41 ± 0.47.
In the same order, the values of `CC(=O)Oc1ccc(Cl)c2cccnc12` are 1.68 ± 0.74, 1.4 ± 1.5, 1.41 ± 0.58 and -4.99 ± 1.8.
Turning to `C=C1C[C@@H]2[C@H](CC[C@]3(C)C(=O)CC[C@@H]23)[C@@]2(C)C=CC(=O)C=C12`, the “mitochondrial oxygen consumption rate normalised” value is, setting by setting: (0.08 µM) -0.364 ± 0.53; (0.4 µM) 1.24 ± 0.73; (2 µM) -0.149 ± 1; (10 µM) 0.548 ± 0.94.
As to `COc1cc([C@@H]2c3cc4c(cc3[C@H](O)[C@H]3COC(=O)[C@H]23)OCO4)cc(OC)c1OC`, the “mitochondrial oxygen consumption rate normalised” value is -0.539 ± 1.6 (0.08 µM), -0.043 ± 0.98 (0.4 µM), 0.427 ± 0.56 (2 µM) and -0.617 ± 1.2 (10 µM).
Regarding `CCCCCCCCCCCCCCCC[n+]1ccccc1`, the “mitochondrial oxygen consumption rate normalised” value reads like this: (0.08 µM) -1.4 ± 1.2; (0.4 µM) -7.98 ± 1.3; (2 µM) -12.98 ± 0.12.
As for `S=C=NCc1ccccc1`, the “mitochondrial oxygen consumption rate normalised” value was 0.549 ± 1.3 (0.08 µM), 1.06 ± 1.3 (0.4 µM) and 0.157 ± 2.2 (2 µM).
Turning to `COc1ccc(Cc2nccc3cc(OC)c(OC)cc23)cc1OC`, the “mitochondrial oxygen consumption rate normalised” value by setting is: (0.08 µM) 0.452 ± 1; (0.4 µM) 1.06 ± 1.4; (2 µM) 0.739 ± 0.59; (10 µM) -0.208 ± 3.2.
For `CC(C)[N+](C)(CCC(C(N)=O)(c1ccccc1)c1ccccc1)C(C)C`, the “mitochondrial oxygen consumption rate normalised” value (0.08 µM) was -0.746 ± 1.7, the “mitochondrial oxygen consumption rate normalised” value (0.4 µM) is 0.934 ± 0.43, the “mitochondrial oxygen consumption rate normalised” value (2 µM) amounted to 0.355 ± 1.3 and the “mitochondrial oxygen consumption rate normalised” value (10 µM) was -0.361 ± 2.
With `CC(=O)O[C@H]1C[C@H](O[C@H]2[C@@H](O)C[C@H](O[C@H]3[C@@H](O)C[C@H](O[C@H]4CC[C@@]5(C)[C@H](CC[C@@H]6[C@@H]5C[C@@H](O)[C@]5(C)[C@@H](C7=CC(=O)OC7)CC[C@]65O)C4)O[C@@H]3C)O[C@@H]2C)O[C@H](C)[C@H]1O[C@@H]1O[C@H](CO)[C@@H](O)[C@H](O)[C@H]1O`, the “mitochondrial oxygen consumption rate normalised” value (0.08 µM) is -0.88 ± 0.81 and the “mitochondrial oxygen consumption rate normalised” value (0.4 µM) was -3.22 ± 1.3.
